The campaign covered roughly 290,000 compounds. About 3,000 (1%) were called active. This is one part of a sample in which actives are shown more often than they occur. The rule behind the calls is not given here.
Molecular target: Polyadenylate-binding protein 1 (Homo sapiens) (UniProt P11940)
Test: blockers of PABP interaction with poly(A) – biochemical, fluorescence polarization, uHTS, primary screen (AID 2014);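 note: calls also rest on retests at 20 µM and on dose response follow-up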
Settings: PABP-poly(A) RNA binding, stronger effect = higher value

Sequence of Polyadenylate-binding protein 1 (Homo sapiens) (P11940 whole entry, looked up): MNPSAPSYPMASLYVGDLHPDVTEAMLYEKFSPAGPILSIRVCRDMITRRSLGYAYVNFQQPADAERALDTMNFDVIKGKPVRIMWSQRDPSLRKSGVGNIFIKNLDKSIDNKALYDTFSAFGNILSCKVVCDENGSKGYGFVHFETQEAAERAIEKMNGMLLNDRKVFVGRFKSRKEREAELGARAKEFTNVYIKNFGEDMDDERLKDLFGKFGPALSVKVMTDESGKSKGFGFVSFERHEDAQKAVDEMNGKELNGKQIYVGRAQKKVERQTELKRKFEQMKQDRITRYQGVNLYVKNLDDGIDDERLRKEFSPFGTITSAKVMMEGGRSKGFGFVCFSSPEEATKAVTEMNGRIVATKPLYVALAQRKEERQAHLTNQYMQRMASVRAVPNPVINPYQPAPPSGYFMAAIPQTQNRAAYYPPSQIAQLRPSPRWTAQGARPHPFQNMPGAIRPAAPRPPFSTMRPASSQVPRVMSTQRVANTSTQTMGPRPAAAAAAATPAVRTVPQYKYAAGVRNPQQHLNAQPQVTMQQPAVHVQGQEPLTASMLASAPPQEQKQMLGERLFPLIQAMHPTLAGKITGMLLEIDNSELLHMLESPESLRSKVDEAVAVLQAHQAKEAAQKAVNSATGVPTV

Row | SMILES | inhibition (at 35 µM) | inhibition (confirmation repeats, at 20 µM) [%]
1 | COc1cc(OC)cc(C(=O)NCCSCc2ccc(Cl)cc2)c1 | -3.9% (inactive) | 
2 | Cc1cccc(C)c1N1C(=O)CN(Cc2ccccc2)C1=S | 8.2% (inactive) | 
3 | CC(C)[C@@H](C(=O)O)N(Cc1cccc(CN([C@H](C(=O)O)C(C)C)S(C)(=O)=O)c1)S(C)(=O)=O | 4.8% (inactive) | 
4 | CC1(C)CC(=O)C(C2c3ccccc3S(=O)(=O)c3ccccc32)C(=O)C1 | 62.9% (active) | 
5 | CCOC(=O)[C@@H]1[C@H]2COc3cc(OC)ccc3[C@@H]2N2C(=O)N(c3cccc(C)c3)C(=O)[C@@]12C | 7.6% (inactive) | 
6 | Cc1ccc(S(=O)(=O)N(CC(O)CN2CCCCC2)c2cccc([N+](=O)[O-])c2)cc1 (stereo not drawn) | -2.5% (inactive) | 
7 | CS(=O)(=O)N1CCN=C1SCc1ccc(F)cc1 | 0.3% (inactive) | 
8 | COc1cc(CCC(=O)N2CCN(c3ccccc3Cl)CC2)cc(OC)c1OC | 9.6% (inactive) | 
9 | O=S(=O)(c1ccc(Br)cc1)N1CCC(c2nc3ccccc3[nH]2)CC1 | 3.9% (inactive) | 
10 | Cc1cc(Cl)c2oc(C(=O)N3CCC(O)(c4ccccc4)CC3)c(C)c2c1 | 3.6% (inactive) | 
11 | C[C@@H]1CC[C@@]2(OC1)O[C@H]1C[C@H]3[C@@H]4CC=C5C[C@@H](O)[C@H](O)C[C@]5(C)C4CC[C@]3(C)[C@H]1[C@@H]2C (stereo partly drawn) | 7.2% (inactive) | 
12 | C=CCN1C=C2C(=O)C(C)(OC(=O)CCc3ccccc3)C(=O)C=C2C=C1c1ccc(C#N)cc1 (stereo not drawn) | 38.3% (active) | 80.1
13 | Cc1cc(C)cc(OCC(=O)NNC(=O)CCN2C(=O)c3ccccc3C2=O)c1 | 116% (active) | 74.1
14 | COC(=O)C1(C)NC(c2ccc(F)cc2)C2C(=O)N(c3ccccc3)C(=O)C21 (stereo not drawn) | 10.8% (inactive) | 
15 | CCN(CC(=O)NCc1cccs1)C(=O)c1ccccc1F | -8.7% (inactive) | 
16 | COc1ccc(CC(NC(C)=O)C(=O)NC2CCN(C(=O)c3ccc(Cl)cc3)CC2)cc1 (stereo not drawn) | 3.2% (inactive) | 
17 | COCCNC(=O)C(c1ccc(C)cc1)N(C(=O)CCC(=O)Nc1ccccn1)c1cccc(C)c1 (stereo not drawn) | -1.8% (inactive) | 
18 | O=C(OCC1O[C@@H](OC(=O)c2cc(O)c(O)c(O)c2)[C@@H](OC(=O)c2cc(O)c(O)c(O)c2)[C@@H](OC(=O)c2cc(O)c(O)c(O)c2)[C@@H]1OC(=O)c1cc(O)c(O)c(O)c1)c1cc(O)c(O)c(O)c1 (stereo partly drawn) | 88.2% (active) | 
19 | COc1ccc(-c2cc(C(=O)N(C)Cc3ccc(OC)c(OC)c3OC)c3ccccc3n2)cc1OC | 48% (inactive) | 
20 | O=C1CCC(C(=O)N2CCCCO2)CN1Cc1cccc(C(F)(F)F)c1 (stereo not drawn) | 4.6% (inactive) | 
21 | COc1ccccc1NC(=O)c1cc(N2C(=O)C3C4CCC(C4)C3C2=O)ccc1Cl (stereo not drawn) | 1.6% (inactive) | 
22 | Cn1c(=O)n(Cc2ccco2)c(=N)c2c3c(sc21)CCCC3 | 8.4% (inactive) | 
23 | Cc1ccc(N(Cc2cc(=O)[nH]c3ccccc23)C(=O)CCl)cc1 | 3% (inactive) | 
24 | CCCCCCn1cc(C(=O)O)c(=O)c2cc(F)c(N3CCCCC3)cc21 | -0.7% (inactive) | 
25 | CCOC(=O)CNC(=O)CSc1ncccc1-c1nc2ccccc2[nH]1 | 0.2% (inactive) | 
26 | COc1ccc(C(CNC(=O)COc2ccc([N+](=O)[O-])cc2)N2CCCCC2)cc1 (stereo not drawn) | 1% (inactive) | 
